The values that follow come from PubChem BioAssay (Tox21).

Records with an inconclusive call do not appear. A number with no mark means an inactive call. Calls of active or inactive are those of the source. Calls follow the shape of the dose curve; as a rule, active = well fitted cell-killing curve with a large enough effect in the repeat runs; inconclusive = weak or mixed curves, or effect the other way; inactive = flat fitted curve, though single readings scatter.
% is scaled to controls: 0 for no effect and ±100 for the full control effect.

The nature of the assay: qHTS assay to identify small molecule agonists of the TGF-beta/Smad signaling pathway - cell viability counter screen (AID 1346829). Also: top concentration of the series differs between compounds; nearly all actives have a fitted effect of over 45% in size. As to conditions: SBE-bla HEK293T viability, CellTiter-Glo luminescence, 5 h; series mostly up to 76.8 µM. The source says:
National Center for Advancing Translational Sciences [NCATS]
NIH Chemical Genomics Center [NCGC]
U.S. Environmental Protection Agency [EPA]
National Institutes of Environmental Health Sciences [NIEHS]
National Toxicology Program [NTP]
U.S. Food and Drug Administration [FDA]
Transforming growth factor beta (TGF-beta) superfamily consists of a large number of structurally related dimeric proteins that act as hormones or local mediators in regulating a wide range of biological functions. This superfamily includes TGF-betas themselves, the bone morphogenetic proteins (BMPs) and the activins. These ligands induce oligomerization of serine/threonine receptor kinases and phosphorylate the cytoplasmic signaling molecules of Smad protein family. CellSensor SBE-bla HEK 293T cell line (Life Technologies, Carlsbad, CA), responsive to TGF-beta was used to screen Tox21 10K compound library for identification of agonists/antagonists of the Smad signaling pathway. This cell line contains a beta-lactamase reporter gene under control of the Smad binding element (SBE) stably integrated into HEK 293T cells. Also cytotoxicity of the compounds was tested in parallel by measuring the cell viability using CellTiter-Glo assay system in the same wells.
Tox21 Assay Protocol Summary:
SBE-bla HEK 293T cells were dispensed at 4,000/well in 6 uL of assay medium into black wall/clear-bottom 1536-well plates using a Multidrop Combi (ThermoFisher Scientific, Waltham, MA) dispenser. After the assay plates were incubated at 37 C and 5% CO2 for an overnight, 23 nL of compounds dissolved in DMSO, positive controls or DMSO only was transferred to the assay plate by a Pintool station (Kalypsys, San Diego, CA). The assay plates were incubated at 37 C and 5% CO2 for 5 hr. One uL of LiveBLAzer B/G FRET substrate (Life Technologies) was added using a Flying Reagent Dispenser (FRD, Aurora Discovery, San Diego, CA) and the plates were incubated at room temperature for 2 hr. Fluorescence intensity (405 nm excitation, 460 nm and 530 nm emissions) was measured using an Envision plate reader (PerkinElmer, Shelton, CT). For cytotoxicity read, 4 uL of CellTiter-Glo reagent (Promega Corporation, Madison, WI) was added to each well of the assay plates using FRD. After 30min incubation at room temperature, the luminescence intensity was measured using ViewLux plate reader (PerkinElmer).
For `C=CC(C)(O)CC/C=C(\C)CCC=C(C)C` (stereo not given), the outcome was inactive.
For the compound `CCCCC(CC)COC(=O)COc1cc(Cl)c(Cl)cc1Cl` (stereo not given), the compound was classed as inactive.
The same measure, in the same setting: the same measure for `CN1CCN(C2=Nc3ccccc3Oc3ccc(Cl)cc32)CC1`: “inactive”; for `CCC1(C)NC(=O)NC1=O` (stereo not given): “inactive”.
Same read-out and setting: with `OCCN(CCO)CCN(CCO)CCO` the entry was “inactive”; with `C1CSCCS1`, “inactive”; with `CN1CCN(c2c(F)cc3c(=O)c(C(=O)O)cn(CCF)c3c2F)CC1`, “inactive”.
The same measure, in the same setting: the same measure for `COC(=O)C(C)O` (stereo not given): “inactive”; for `COc1cc(Cl)ccc1Cl`: “inactive”.
Turning to `CCCCCCCCCC#N`, the result was inactive.
Same read-out and setting: the same measure for `CCOC(=O)NCCC[Si](OCC)(OCC)OCC`: “inactive”; for `CCOC(=O)c1cc(=O)c2c(OCC(COc3cccc4oc(C(=O)OCC)cc(=O)c34)OC(=O)[C@@H](N)CCCCN)cccc2o1`: “inactive”; for `O=C(O[C@@H](C(=O)O)[C@@H](OC(=O)c1ccccc1)C(=O)O)c1ccccc1`: “inactive”.
Turning to `CCC(=O)O[C@]1(C(=O)SCF)[C@H](C)C[C@H]2[C@@H]3C[C@H](F)C4=CC(=O)C=C[C@]4(C)[C@@]3(F)[C@@H](O)C[C@@]21C`, the result was inactive.
The same measure, in the same setting: with `O=c1[nH]c(=O)n([C@H]2C[C@H](O)[C@@H](CO)O2)cc1C(F)(F)F` the entry was “inactive”; with `CO[C@@]1(NC(=O)CSCC#N)C(=O)N2C(C(=O)O)=C(CSc3nnnn3C)CS[C@@H]21`, “inactive”.
With `O=Cc1ccc(F)c(Br)c1`, the call was inactive.
For `CC(Oc1c(Cl)cccc1Cl)C1=NCCN1` (stereo not given), the compound was called inactive.
Same read-out and setting: with `CC(C)C1=CC2=CC[C@@H]3[C@](C)(CCC[C@@]3(C)C(=O)O)[C@H]2CC1` the entry was “inactive”; with `CCCNC(C)(C)COC(=O)c1ccccc1`, “inactive”.
For `COC(C)CCO` (stereo not given), the compound was called inactive.
Same read-out and setting: the same measure for `Cc1c(C(=O)NCCO)[n+](=O)c2ccccc2n1[O-]`: “inactive”.
On the same count and under the same terms, the same measure for `CCCCCCn1c(=O)c2c(ncn2C)n(C)c1=O`: “inactive”.
Regarding `CCCCN1C[C@H](O)[C@@H](O)[C@H](O)[C@H]1CO`, the outcome was inactive.
Same read-out and setting: the same measure for `CC(C)C(=O)OC/C=C/c1ccccc1`: “inactive”; for `O=C(Cl)c1cccc([N+](=O)[O-])c1`: “inactive”.
Take `O=c1oc2c(O)c(O)cc3c(=O)oc4c(O)c(O)cc1c4c23`: the activity change, negative = cytotoxicity was 10.9% [at 15.8 µM].
As to `CCCCC1CCC(=O)O1` (stereo not given), the outcome was inactive.
For `CCCC(CCC)(C(=O)OCC)C(=O)OCC`, the outcome was inactive.
Same read-out and setting: the same measure for `COc1ccccc1OCC(O)COC(N)=O` (stereo not given): “inactive”; for `ClC(Cl)Cl`: “inactive”.
On to `CCOC(=O)CS`, for which the compound was classed as inactive.
Same read-out and setting: with `COc1ccc(S(=O)(=O)Nc2nnc(CC(C)C)s2)cc1` the entry was “inactive”; with `CC(C)c1ccccc1`, “inactive”; with `Cc1nc(-c2ccccn2)ncc1C(=O)Nn1cc(C)c2cc(F)ccc21`, “inactive”.
On to `C=CCCC=C`, for which the compound was classed as inactive.
Still for that read-out and setting: the same measure for `CC(=O)Nc1ccc(C)c(Cl)c1`: “inactive”; for `O=C(O)[C@@H]1CSCN1`: “inactive”; for `CN1[C@@H]2CC[C@H]1CC(OC(=O)c1c[nH]c3ccccc13)C2` (stereo not given in full): “inactive”.
Take `O=C1CCCCC1C1CCCCC1` (stereo not given): the call was inactive.
